PubChem BioAssay (Tox21)
Inconclusive results are not listed. Active and inactive are the calls of the source. Unless noted, calls follow the shape of the full dose curve.

How the values were obtained:
[1] = qHTS assay to identify small molecule antagonists of the peroxisome proliferator-activated receptor delta (PPARd) signaling pathway - cell viability counter screen (AID 743213; active = well fitted curve in the direction sought with a large enough effect in the repeat runs; an effect the other way counts as inactive or inconclusive; also: nearly all actives have a fitted effect of over 50% in size)
Outline: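 Viability counter-screen, qHTS format: PPARd-bla HEK293H, L165041 300 nM final, 17 h compound exposure at 37 C, CellTiter-Glo luminescence after 30 min RT.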

[2] = qHTS assay to identify small molecule agonists of the farnesoid-X-receptor (FXR) signaling pathway - cell viability counter screen (AID 743218; active = well fitted curve in the direction sought with a large enough effect in the repeat runs; an effect the other way counts as inactive or inconclusive; also: nearly all actives have a fitted effect of over 45% in size)
Outline: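 FXR-UAS-bla HEK 293T cells exposed to compounds for 16 h at 37C. Cytotoxicity read in the same wells by CellTiter-Glo luminescence after 30 min at room temperature, following the beta-lactamase FRET read.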

[3] = qHTS assay to identify small molecule antagonists of the farnesoid-X-receptor (FXR) signaling pathway - cell viability counter screen (AID 743221; active = well fitted cell-killing curve with a large enough effect in the repeat runs, not every such curve was filed as active; also: nearly all actives have a fitted effect of over 50% in size)
Outline: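 CellTiter-Glo, 30 min RT, luminescence; same wells as the LiveBLAzer FRET read. Cells: FXR-UAS-bla HEK 293T. Treatment: compound with chenodeoxycholic acid 50 uM final, 16 h at 37 C.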

[4] = biological target: Vitamin D3 receptor (Homo sapiens) (UniProt P11473); assay: qHTS assay to identify small molecule agonists of the vitamin D receptor (VDR) signaling pathway (AID 743222)
Chain of Vitamin D3 receptor (Homo sapiens) (P11473 whole entry, looked up): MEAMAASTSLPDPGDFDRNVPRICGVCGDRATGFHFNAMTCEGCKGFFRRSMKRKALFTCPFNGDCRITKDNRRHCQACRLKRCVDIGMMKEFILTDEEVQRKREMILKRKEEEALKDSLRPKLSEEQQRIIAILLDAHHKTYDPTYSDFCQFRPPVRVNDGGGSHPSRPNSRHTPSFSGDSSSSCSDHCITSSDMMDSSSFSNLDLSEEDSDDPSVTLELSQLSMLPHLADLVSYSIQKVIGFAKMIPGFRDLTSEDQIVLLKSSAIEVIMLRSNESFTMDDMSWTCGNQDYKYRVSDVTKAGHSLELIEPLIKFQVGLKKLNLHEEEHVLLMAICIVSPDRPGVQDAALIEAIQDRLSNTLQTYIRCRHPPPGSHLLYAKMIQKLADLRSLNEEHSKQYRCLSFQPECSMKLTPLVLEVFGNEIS
Outline: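 VDR-bla cells plated 4 h at 37 C, then exposed to compounds for 16 h at 37 C. Beta-lactamase reporter activity measured by fluorescence after 2 h room-temperature loading with LiveBLAzer B/G FRET substrate.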

[5] = biological target: Vitamin D3 receptor (Homo sapiens) (UniProt P11473); assay: qHTS assay to identify small molecule antagonists of the vitamin D receptor (VDR) signaling pathway (AID 743223; active = well fitted inhibition curve with a large enough effect in the signal ratio in the repeat runs, not every such curve was filed as active; the % refers to the signal ratio)
Outline: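 After VDR-bla cells are plated and left 4 h at 37C, DMSO-dissolved compounds and 3 nM (final) calcitriol agonist are added. Incubation continues 16 h at 37C; FRET beta-lactamase substrate then develops 2 h at room temperature.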

[6] = qHTS assay to identify small molecule agonists of the NFkB signaling pathway (AID 1159509; active = well fitted curve in the direction sought with a large enough effect in the signal ratio in the repeat runs, not every such curve was filed as active; the % refers to the signal ratio; also: series mostly up to about 61 µM)
Outline: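 After overnight attachment, reporter cells received test compounds, DMSO or positive controls and were incubated 5 hr at 37 C. FRET substrate was then added for 1.5 hr at room temperature before dual-emission fluorescence reading.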

[7] = qHTS assay to identify small molecule agonists of the NFkB signaling pathway - cell viability counter screen (AID 1159515); also: series mostly up to about 61 µM; nearly all actives have a fitted effect of over 55% in size
Outline: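 NFkB-bla ME-180 cells, 2,000/well, plated overnight at 37 C; compound added for 5 hr at 37 C. Viability read in the same wells as the bla reporter, by CellTiter-Glo luminescence after 30 min at room temperature.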

[8] = qHTS assay to identify small molecule agonists of the endoplasmic reticulum stress response signaling pathway (AID 1159516; active = well fitted activation curve with a large enough effect in the signal ratio in the repeat runs, not every such curve was filed as active; the % refers to the signal ratio)
Outline: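 CellSensor ESRE-bla HeLa cells, 1,500 per well, plated overnight, then exposed to compounds for 5 hr at 37 C. Beta-lactamase reporter read with LiveBLAzer B/G FRET substrate after 2 hr at room temperature, 405 nm excitation, 460 and 530 nm emission.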

[9] = qHTS assay to identify small molecule agonists of the endoplasmic reticulum stress response signaling pathway - cell viability counter screen (AID 1159517);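 also: HeLa cells carrying an ER stress response element beta-lactamase reporter; series mostly up to about 61 µM; nearly all actives have a fitted effect of over 50% in size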
Outline: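 Cells, HeLa ESRE-bla; density, 1,500/well; dosing, 5 hr at 37 C, 5% CO2; readout, CellTiter-Glo luminescence after 30 min RT.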

[10] = qHTS assay to identify small molecule antagonists of the retinoid-related orphan receptor gamma (ROR-gamma) signaling pathway - cell viability counter screen (AID 1159520; active = well fitted curve in the direction sought with a large enough effect in the repeat runs; an effect the other way counts as inactive or inconclusive; also: nearly all actives have a fitted effect of over 50% in size)
Outline: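 Cytotoxicity was read from cellular ATP (CellTiter-Glo luminescence) after 16 hr at 37 C with 1 uM doxycycline induction. The inducer was added 2 hr after compound transfer to Tet-on ROR gamma CHO cells.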

[11] = biological target: Nuclear receptor ROR-gamma (Homo sapiens) (UniProt P51449); assay: qHTS assay to identify small molecule antagonists of the retinoid-related orphan receptor gamma (ROR-gamma) signaling pathway (AID 1159521; active = well fitted curve in the direction sought with a large enough effect in the repeat runs; an effect the other way counts as inactive or inconclusive)
Outline: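 Readout: ONE-Glo luciferase luminescence, 30 min at room temperature. System: Tet-on RORγ CHO, RORE-LUC. Sequence: compound 2 h, doxycycline 1 uM final, 16 h at 37 C.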

[12] = qHTS assay to identify small molecule agonists of the AP-1 signaling pathway - cell viability counter screen (AID 1159525); also: nearly all actives have a fitted effect of over 55% in size
Outline: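 Luminescent ATP readout (Cell Titer Glo, 30 min RT), normalised to DMSO and tetra n-octyl ammonium bromide controls. Cells were ME-180 AP-1-bla in 0.5% dialyzed FBS Opti-MEM, with a 5 h, 37 °C compound exposure.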

[13] = qHTS assay to identify small molecule agonists of the peroxisome proliferator-activated receptor delta (PPARd) signaling pathway - cell viability counter screen (AID 743211; active = well fitted curve in the direction sought with a large enough effect in the repeat runs; an effect the other way counts as inactive or inconclusive; also: nearly all actives have a fitted effect of over 55% in size)
Outline: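 Multiplexed format: after the 2 h room-temperature LiveBLAzer B/G FRET step, CellTiter-Glo was added to the same wells. Luminescence after 30 min gave cell viability; compound exposure was 17 h at 37C.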

[14] = biological target: Peroxisome proliferator-activated receptor delta (Homo sapiens) (UniProt Q03181); assay: qHTS assay to identify small molecule agonists of the peroxisome proliferator-activated receptor delta (PPARd) signaling pathway (AID 743212)
Chain of Peroxisome proliferator-activated receptor delta (Homo sapiens) (Q03181 whole entry, looked up): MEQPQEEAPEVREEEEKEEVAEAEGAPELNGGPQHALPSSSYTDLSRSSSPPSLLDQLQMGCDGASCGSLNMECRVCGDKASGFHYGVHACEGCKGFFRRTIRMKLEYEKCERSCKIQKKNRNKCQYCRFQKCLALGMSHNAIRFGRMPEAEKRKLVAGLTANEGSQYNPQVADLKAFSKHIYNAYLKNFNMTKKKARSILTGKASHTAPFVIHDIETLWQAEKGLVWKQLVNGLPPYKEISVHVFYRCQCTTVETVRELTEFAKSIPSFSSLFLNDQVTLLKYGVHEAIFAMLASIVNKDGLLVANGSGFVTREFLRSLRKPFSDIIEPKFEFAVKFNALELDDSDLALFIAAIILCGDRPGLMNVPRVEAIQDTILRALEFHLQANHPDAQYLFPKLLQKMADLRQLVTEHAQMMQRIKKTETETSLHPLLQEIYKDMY
Outline: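 HEK293H UAS-bla reporter cells, human PPARd system; compounds delivered in DMSO after 5 h plating, then at 37 C. Beta-lactamase FRET read, 2 h RT substrate step.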

[15] = biological target: Peroxisome proliferator-activated receptor delta (Homo sapiens) (UniProt Q03181); assay: qHTS assay to identify small molecule antagonists of the peroxisome proliferator-activated receptor delta (PPARd) signaling pathway (AID 743215; active = well fitted inhibition curve with a large enough effect in the signal ratio in the repeat runs, not every such curve was filed as active; the % refers to the signal ratio;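 also: cells stimulated with agonist L165041 at 300 nM final during compound exposure; series mostly up to about 62 µM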)
Outline: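 PPARd-bla HEK293H cells (UAS-bla reporter) preincubated 5 h, then given compound plus 300 nM final L165041 agonist for 17 h at 37 C. Beta-lactamase activity read by LiveBLAzer B/G FRET substrate fluorescence after 2 h at room temperature.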

[16] = qHTS assay to identify small molecule agonists of the vitamin D receptor (VDR) signaling pathway - cell viability counter screen (AID 743224; active = well fitted curve in the direction sought with a large enough effect in the repeat runs; an effect the other way counts as inactive or inconclusive)
Outline: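 VDR-bla cells, 4 h after plating, exposed to compounds for 16 h at 37C; viability then read in the same wells as CellTiter-Glo luminescence after 30 min at room temperature, following the bla FRET read.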

[17] = qHTS assay to identify small molecule antagonists of the vitamin D receptor (VDR) signaling pathway - cell viability counter screen (AID 743225; active = well fitted curve in the direction sought with a large enough effect in the repeat runs; an effect the other way counts as inactive or inconclusive; also: nearly all actives have a fitted effect of over 50% in size)
Outline: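 Cytotoxicity toward the VDR-bla HEK 293T line was scored by ATP-based CellTiter-Glo luminescence, read in the wells already used for the beta-lactamase readout after 16 h compound treatment under 3 nM 1-alpha,25-dihydroxyvitamin D3 stimulation.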

[18] = qHTS assay to identify small molecule agonists of the AP-1 signaling pathway (AID 1159526)
[19] = biological target: Bile acid receptor (Homo sapiens) (UniProt Q96RI1); assay: qHTS assay to identify small molecule antagonists of the farnesoid-X-receptor (FXR) signaling pathway (AID 743217; active = well fitted inhibition curve with a large enough effect in the signal ratio in the repeat runs, not every such curve was filed as active; the % refers to the signal ratio)
Chain of Bile acid receptor (Homo sapiens) (Q96RI1 whole entry, looked up): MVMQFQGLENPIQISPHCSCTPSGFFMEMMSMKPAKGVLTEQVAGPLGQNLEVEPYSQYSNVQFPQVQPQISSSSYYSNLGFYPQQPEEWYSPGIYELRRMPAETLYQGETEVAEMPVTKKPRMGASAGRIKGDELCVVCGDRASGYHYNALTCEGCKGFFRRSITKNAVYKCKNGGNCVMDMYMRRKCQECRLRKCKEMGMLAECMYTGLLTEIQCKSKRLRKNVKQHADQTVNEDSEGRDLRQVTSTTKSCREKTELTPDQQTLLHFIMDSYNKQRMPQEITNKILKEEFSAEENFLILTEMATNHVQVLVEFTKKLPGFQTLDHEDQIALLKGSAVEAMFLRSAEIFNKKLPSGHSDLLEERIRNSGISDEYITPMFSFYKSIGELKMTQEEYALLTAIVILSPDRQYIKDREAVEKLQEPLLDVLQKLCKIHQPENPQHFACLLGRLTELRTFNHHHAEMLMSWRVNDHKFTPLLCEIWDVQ
Outline: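 FXR-UAS-bla HEK 293T cells (beta-lactamase reporter) given compound plus chenodeoxycholic acid (50 uM final), 16 h at 37C. LiveBLAzer B/G FRET substrate added for 2 h at room temperature; fluorescence read.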

[20] = biological target: Bile acid receptor (Homo sapiens) (UniProt Q96RI1); assay: qHTS assay to identify small molecule agonists of the farnesoid-X-receptor (FXR) signaling pathway (AID 743220; active = well fitted activation curve with a large enough effect in the signal ratio in the repeat runs, not every such curve was filed as active; the % refers to the signal ratio)
Outline: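 Beta-lactamase reporter under UAS control in GeneBLAzer FXR HEK 293T cells (5000/well) measured with LiveBLAzer FRET substrate after 2 h at room temperature. Compound exposure lasted 16 h at 37C.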

Measured: Potency

CC(C(O)c1ccccc1)N(C)C/C=C/c1ccccc1 (configuration not stated)
not listed: [13] | [14] | [15] | [16] | [17] | [18] | [19] | [20]
inactive: all other assays above

CCN(CC)C(C)C(=O)c1ccccc1 (configuration not stated)
not listed: [1] | [4] | [5] | [11] | [19] | [20]
inactive: all other assays above

Nc1ccccc1Cl
not listed: [5] | [11]
inactive: all other assays above

Cc1nc(N)nc(N)n1
not listed: [1] | [11] | [19] | [20]
inactive: all other assays above

N#CC(Cl)(Cl)Cl
not listed: [2] | [4] | [5] | [11] | [15]
inactive: all other assays above

CCCCc1c(C)nc(NCC)[nH]c1=O
not listed: [2] | [5] | [11] | [19] | [20]
inactive: all other assays above

O=C(Oc1ccc(Br)cc1)N1CCN2CCC1CC2
not listed: [2] | [11] | [15] | [19] | [20]
inactive: all other assays above

COP(=S)(OC)Oc1c(Cl)cc(C)cc1Cl
not listed: [1] | [2] | [11] | [19] | [20]
inactive: all other assays above

Oc1c(Cl)cccc1Cl
not listed: [2] | [11] | [13] | [19] | [20]
inactive: all other assays above

CCOC(=O)/C=C(C)/C=C/C[C@@H](C)CCCC(C)C
not listed: [1] | [4] | [5] | [11] | [13] | [15] | [16]
inactive: all other assays above

CNC(=O)Oc1c(C(C)(C)C)cc(C)cc1C(C)(C)C
not listed: [2] | [11]
inactive: all other assays above

OC(c1ccc(F)cc1)(c1cncnc1)c1ccccc1Cl (configuration not stated)
not listed: [4] | [5] | [11] | [19] | [20]
inactive: all other assays above

c1ccc(N2CCNCC2)cc1
not listed: [1] | [11] | [14] | [15]
inactive: all other assays above

CC(=O)[C@H]1CC[C@H]2[C@@H]3CC[C@H]4C[C@H](O)CC[C@]4(C)[C@H]3C(=O)C[C@]12C
not listed: [5] | [11]
inactive: all other assays above

CSc1ccc(C(=O)C(C)(C)N2CCOCC2)cc1
not listed: [1] | [11] | [16]
inactive: all other assays above

COC(=O)c1c(C(F)F)nc(C(F)(F)F)c(C2=NCCS2)c1CC(C)C
not listed: [1] | [2] | [11] | [19] | [20]
inactive: all other assays above
